# Reference: the supplement of paper PMC9694430
# Assays:
# Assay in all cases: thermal shift delta Tm vs DMSO control; higher = stronger stabilization (binding)
# Settings in all cases: 12.5 µM; protein concentration 2 µM
# LOC_OS01G01410-cb001 = test system: LOC_OS01G01410-cb001
# Procedure, shortened: (§1)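 Rice kinase domain constructs were expressed in E. coli, purified, and tested by differential scanning fluorimetry with compound added in DMSO. Each well of a 96-well plate held 19.5 μl of 2 μM kinase in 100 mM potassium phosphate pH 7.5, 150 mM NaCl, 10% glycerol and 5 × SYPRO Orange, and fluorescence was read from 25°C to 95°C at 0.05°C/s. The melting temperature shift is the mean of triplicates, taken against protein with DMSO alone after Boltzmann fitting.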
# LOC_OS01G02750-cb003 = test system: LOC_OS01G02750-cb003
# Procedure, shortened: as §1
# LOC_OS01G10900-cb004 = test system: LOC_OS01G10900-cb004
# Procedure, shortened: as §1
# LOC_OS01G13800-cb001 = test system: LOC_OS01G13800-cb001
# Procedure, shortened: as §1
# LOC_OS01G14860-cb001 = test system: LOC_OS01G14860-cb001
# Procedure, shortened: as §1
# LOC_OS01G21960-cb002 = test system: LOC_OS01G21960-cb002
# Procedure, shortened: as §1
# LOC_OS01G39600-cb002 = test system: LOC_OS01G39600-cb002
# Procedure, shortened: as §1
# LOC_OS01G48390-cb002 = test system: LOC_OS01G48390-cb002
# Procedure, shortened: as §1
# LOC_OS01G51400-cb002 = test system: LOC_OS01G51400-cb002
# Procedure, shortened: as §1
# LOC_OS01G52050-cb004 = test system: T1, LOC_OS01G52050-cb004
# T1 sequence (whole entry): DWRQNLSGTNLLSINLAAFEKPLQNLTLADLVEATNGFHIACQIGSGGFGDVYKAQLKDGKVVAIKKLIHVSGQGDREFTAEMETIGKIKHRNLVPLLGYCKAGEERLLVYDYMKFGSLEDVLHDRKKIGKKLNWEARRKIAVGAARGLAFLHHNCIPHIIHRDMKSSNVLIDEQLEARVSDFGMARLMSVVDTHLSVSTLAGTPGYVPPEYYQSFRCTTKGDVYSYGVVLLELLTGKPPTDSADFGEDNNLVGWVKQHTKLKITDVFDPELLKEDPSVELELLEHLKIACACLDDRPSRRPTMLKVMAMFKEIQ
# Procedure, shortened: as §1
SMILES,thermal shift delta Tm (LOC_OS01G01410-cb001) [°C],thermal shift delta Tm (LOC_OS01G02750-cb003) [°C],thermal shift delta Tm (LOC_OS01G10900-cb004) [°C],thermal shift delta Tm (LOC_OS01G13800-cb001) [°C],thermal shift delta Tm (LOC_OS01G14860-cb001) [°C],thermal shift delta Tm (LOC_OS01G21960-cb002) [°C],thermal shift delta Tm (LOC_OS01G39600-cb002) [°C],thermal shift delta Tm (LOC_OS01G48390-cb002) [°C],thermal shift delta Tm (LOC_OS01G51400-cb002) [°C],thermal shift delta Tm (LOC_OS01G52050-cb004) [°C]
O=c1ncn2nc(Sc3ccc(F)cc3F)ccc2c1-c1c(Cl)cccc1Cl,0.07,0.77,0.61,0.23,0.42,0.49,-0.38,0.32,0.15,0.02
CCn1c(=O)c(-c2cc[nH]n2)cc2c(C)nc(N)nc21,0.43,1.06,0.44,0.27,0.44,0.65,0.24,0.13,-0.16,0.21
N#Cc1ccc2[nH]c(O)c(-c3ccc(CN4CCOCC4)cn3)c2c1,0.79,1.84,0.41,-0.53,6.12,0.79,1.95,1.33,0.34,0.44
CO[C@H]1C[C@@H]2CC[C@@H](C)[C@@](O)(O2)C(=O)C(=O)N2CCCC[C@H]2C(=O)O[C@H]([C@H](C)C[C@@H]2CC[C@@H](OC(=O)C(C)(CO)CO)[C@H](OC)C2)CC(=O)[C@H](C)/C=C(\C)[C@@H](O)[C@@H](OC)C(=O)[C@H](C)C[C@H](C)/C=C/C=C/C=C/1C,1,0.76,0.53,0.18,0,0.4,0.18,0.44,0.1,0.73
CCNC(=O)Nc1ccc(-c2nc3c(c(N4CCOC[C@@H]4C)n2)CCN(C2COC2)C3)cc1,0.46,0.52,0.25,0.66,0.02,0.43,-0.29,0.42,-0.02,0.23
CCS(=O)(=O)Nc1ccc2c(c1)/C(=C(/Nc1ccc(CN3CCCCC3)cc1)c1ccccc1)C(=O)N2 [Hesperadin],1.67,4.74,0.26,-0.97,4.63,3.67,7.78,0.03,0.3,6.95
Cc1c(Cn2c(C)nc3c(C(=O)O)cc(N4CCOCC4)cc32)cccc1C(F)(F)F,0.42,2.18,0.15,-0.48,-0.01,0.56,0.55,5.45,0.63,-0.39
O=C(NCCO)c1cccc(-c2cc(Nc3ccc(OC(F)(F)F)cc3)ncn2)c1,0.32,0.32,0.34,0.62,1.32,0.44,0.3,2.99,0.2,1.46
CCN(C)S(=O)(=O)Nc1ccc(F)c(C(=O)c2c[nH]c3ncc(-c4cnc(C5CC5)nc4)cc23)c1F,1.92,0.92,1.18,0.03,2.04,0.51,3.55,1.01,0.11,0.72
